Compound activity deposited in PubChem BioAssay by National Center for Advancing Translational Sciences (NCATS).
FUS suppressor: suppressors of FUS proteinopathy in yeast. S. cerevisiae FUS-expressing, growth rescue, OD600, 24 h. Potency, µM (doses to about 76.6 µM), most hits filed as activators. actives 0.24% (n = 390,000). AID 1347120;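 further: plate controls were DMSO vehicle for no effect and reference control for full effect; nearly all actives have a fitted effect of over 55% in size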
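Yeast expressing FUS under galactose induction, OD 0.005 in 2% galactose medium; compounds in a dilution series, 24 h at 30C. Growth rescue by absorbance at 600 nm; CP55940 positive control, DMSO negative.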
TDP43 rescue: rescues yeast growth from TDP-43 toxicity | TDP-43 expressing yeast growth rescue, BacTiter-Glo, 24 h | Potency, µM (top dose mostly 46.1 µM), for the others: top-dose growth rescue (activation), usual class: activators | actives 1.8% (n = 410,000) | AID 652104; further: % of control where 0% means no effect; nearly all actives have a fitted effect of over 50% in size
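Luminescence from BacTiter-Glo reports growth of TDP-43-expressing yeast after 24 hr at 30 deg C with compound. Cells were raffinose-pregrown to mid-log, then seeded in galactose medium at OD600=0.02.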
Mito fusion yeast: inhibitors of mitochondrial division or activators of mitochondrial fusion; S. cerevisiae fusion-defective mutant growth rescue, CellTiterGlo 48 h; Potency, µM (titrated, usually from 46.1 µM), for inactives: at the highest dose growth rescue (activation), hits mostly activators; actives 0.23% (n = 320,000); AID 485298; further: % of control where 0% means no effect; nearly all actives have a fitted effect of over 45% in size
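Luminescent cell viability in 1536-well qHTS format served as the measure of rescued growth in ts fusion-mutant S. cerevisiae cultured on non-fermentable YPEG for 48 hours at 37C.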
aSyn rescue: alpha-synuclein toxicity inhibition in yeast | actives 0.14% (n = 370,000) | Yeast expressing alpha-synuclein, growth rescue, BacTiter-Glo, 24 h | AID 652106 | Potency, µM (top dose mostly 46.1 µM), for the others: at the top dose growth rescue (activation), usual class: activators; further: % of control where 0% means no effect; nearly all actives have a fitted effect of over 65% in size
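Screening used galactose-induced yeast with toxic alpha-synuclein levels, exposed to compound for 24 hr at 30 deg C. Cell growth, read with BacTiter-Glo luminescence, gave the measured signal.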
Abeta yeast res: compounds reversing amyloid beta toxicity in yeast. yeast expressing A-beta42, growth rescue, OD600, 48 h; response scale: 0% DMSO, 100% iron-clioquinol control. Potency, µM (series often up to 46.1 µM), actives largely listed as activators. actives 0.063% (n = 410,000); further: nearly all actives have a fitted effect of over 55% in size
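Growth rescue measured by 600 nm absorbance after 48 h yeast culture at 30 C with compound. Values normalized between DMSO and an equimolar ferric chloride plus clioquinol control.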
* = called active by the depositor; i = inactive; ? = inconclusive; . = not tested or not shown; ! = a repeat was not active; [ ] = remark or other dose. Most compounds without a hit are left out; they make up all but 2.2% or so of the library. The call rests on the fitted dose curve; in most records, active means well fitted curve in the direction sought with a large enough effect; inconclusive means small, poorly fitted or top-dose-only effect, or another doubt; inactive means no such curve, though single readings can be large; an effect the other way counts as inactive or inconclusive. Potency means the concentration at half of the fitted maximal effect.

SMILES	FUS suppressor	TDP43 rescue	Mito fusion yeast	aSyn rescue	Abeta yeast res
CC(C)(C)c1ccc(C(=O)NNC(=S)NC(=O)c2cccnc2)cc1	?	?	-47%	11µM*	i
CC1=C(C(=O)Nc2ccc(C)cc2Cl)C2(CCCCC2)OC1=O	i	11µM*	.	.	i
COC(=O)[C@]12CCCCC=C1N(Cc1ccc(OC)cc1)C(=O)[C@@H]2CC(=O)NCC1CCCCC1	i	.	.	.	.
COc1ccc([C@H]2CC(=O)C=C(c3cccc(F)c3OC)C2)cc1	i	22µM*	14%	13%	i
Cc1cccc(NC(=O)CSc2nnc3[nH]c(=O)cc(-c4ccccc4)n23)c1C	i	-20%	.	.	i
CC(=O)Nc1ccc(C(=O)Nc2nc(-c3ccccn3)cs2)cc1	?	10%	1%	-12%	i
CN(C)c1ccc(/C=C/c2cc(/C=C/c3ccc(N(C)C)cc3)c3ccccc3n2)cc1	.	.	.	-69%	.
Cc1ccc(F)cc1-c1nc(NCC2CC2)nc2ccsc12	i	20µM*	.	-2%	i
COc1ccc(C(=O)NNC(=S)NC(=O)c2ccc(Br)o2)cc1OC	i	3.5µM*	-12%	8%	i
Nc1cc(-c2cccc(Br)c2)nn1Cc1ccccc1	.	?	3%	13%	i
Cc1cccc(-c2cc3nc(-c4ccccc4)cc(N4CCC5(CC4)OCCO5)n3n2)c1	i	35µM*	?	3%	i[9.22 µM]
Cc1ccc(NC(=O)Cn2cc(S(=O)(=O)NC(C)C)c(S(=O)(=O)NC(C)C)c2)cc1Cl	i	17%	.	.	i
Cc1cc(C(=O)Nc2nc(-c3ccccn3)cs2)ccc1[N+](=O)[O-]	i	?	-2%	?	i
CCCN(CCC)CCNC(=O)c1sc2nc3n(c(=O)c2c1C)CCCCC3	i	16%	.	.	i
COc1ccc(OCC(=O)Nc2ccccc2N2CCCCC2)cc1	i	11µM*	-8%	16%	i
CC(=O)N1CCCN(C(=O)Cn2cnc3ccccc3c2=O)CC1	i	.	.	.	.
CCC(C(=O)Nc1nc(C)c(C)s1)c1ccccc1 (stereo not given)	i	18µM*	-10%	-2%	?
COC(=O)[C@]12C[C@H](CC(=O)NCCC(C)C)C(=O)N(Cc3ccccc3)C1=C[C@H](COCc1ccccc1)O[C@@H]2C	i	.	.	.	.
CC1CCC(NC(=O)c2ccc(CS(=O)(=O)c3c(Cl)cccc3Cl)o2)CC1 (stereo not given)	i	35µM*	.	.	i
Cc1c(/C=C/c2ccnc3ccccc23)ccc(N(C)C)c1C	.	.	.	-2%	.
COC(=O)[C@]12C[C@H](CC(=O)NCC34CC5CC(CC(C5)C3)C4)C(=O)N(Cc3ccco3)C1=C[C@H](C(C)C)O[C@@H]2C1CC1	25µM*	.	.	.	.
COc1ccc(/C=C2\COc3ccccc3C2=O)cc1OC	i	2.8µM*	-11%	23%	i
CCOc1cc(/C=C2\COc3ccccc3C2=O)cc(Br)c1OCC(=O)N(C)C	?	22µM*	-56%	?	i
Cc1ccc(NC(=O)c2sc3ncnc(N4CCN(c5ccccn5)CC4)c3c2C)c(C)c1	i	19%	13µM*	-1%	i
COCc1cccc(C2=CC(=O)C[C@H](c3ccc(OC)cc3)C2)c1	i	14µM*	9%	5%	i
SMILES	FUS suppressor	TDP43 rescue	Mito fusion yeast	aSyn rescue	Abeta yeast res
O=[N+]([O-])c1ccc2[nH]nc(-c3ccccc3)c2c1	.	5.6µM*	-15%	-7%	i
O=C(COc1ccccc1C(=O)Nc1ccccc1)Nc1cccc([N+](=O)[O-])c1	.	.	.	-2%	.
Cc1cc(Nc2cccc(C(F)(F)F)c2)nc2ccc(NC(=O)c3cncc(Br)c3)cc12	?	14%	.	.	i
CCOC(=O)c1cnc(SC2CC(=O)N(c3ccccc3)C2=O)nc1N (stereo not given)	i	-10%	-14%	-4%	i
COc1cc(OC)nc(-n2ncc(Br)c(Br)c2=O)n1	i	11µM*	?	9%	i
O=C(CCCn1c(=O)c2cccn2c2cccnc21)Nc1ccccc1Br	i	18%	.	.	i
CCN(CC)C(=O)c1ccc2c(c1)N(Cc1c(F)cccc1Cl)C(=O)c1ccccc1S2	?	22µM*	.	.	i
COCCNC(=S)NN=C1CCCCC1	i	-18%	20%	0%	i
O=C(OC(c1ccccc1)c1nccc2ccccc12)c1cc([N+](=O)[O-])cc([N+](=O)[O-])c1 (stereo not given)	.	6.3µM*	?	9%	i
Cc1c(C(N)=O)nnn1-c1ccc(Br)cc1	i	14%	.	.	i
COc1ccc(-c2csc(C(O)c3cccnc3)n2)cn1 (stereo not given)	i	?	.	7%	i
Cc1ccc(NC(=O)/C(C#N)=C/c2ccccc2Cl)cc1C	i	?	.	.	i
COc1cc(S(=O)(=O)NCc2ccc3c(c2)OCO3)ccc1Cl	i	13µM*	4%	-10%	i
COc1ccc(Cn2c(=O)c3oc4ccccc4c3n(Cc3cccc(C(F)(F)F)c3)c2=O)cc1	i	8%	.	.	i
COc1cc2oc3ccc(C#Cc4ccccn4)cc3c(=O)c2cc1OC	i	9%	.	13µM*	i
Cc1cccc(C(=O)NC(=S)NNC(=O)c2cccs2)c1	.	?	-5%	-6%	i
Cc1ccc(C)c(S(=O)(=O)N2CCCN(C)CC2)c1	i	-24%	1%	-1%	i
OCCCn1c(C2CCCN2c2nc(-c3ccc(Cl)cc3)cs2)nc2cc(Cl)c(Cl)cc21 (stereo not given)	?	?	.	10%	i
CC(O)CNc1nc2sc3c(c2c(=O)n1CCc1ccccc1)CCCCC3 (stereo not given)	?	-9%[0.397 µM]	20µM*	-45%	i
OCc1cn(-c2ccccc2)nc1-c1cc2ccccc2o1	i	16µM*	9%	7%	i
COc1ccc(NC(=O)C2=C(C)C(=O)OC23CCC(C)CC3)c(OC)c1 (stereo not given)	i	20µM*	-7%	3%	i
Cc1nc2cc(C(=O)NCCC3=CCCCC3)ccc2n1-c1ccc(Br)cc1	25µM*	?	.	.	i
COc1ccc(N2CCN(S(=O)(=O)c3c(C)nc4scc(C)n4c3=O)CC2)cc1	i	14µM*!	-9%	-51%	i
CCOC(=O)c1sc(NC(=O)c2ccncc2)c(C#N)c1C	.	-64%	11µM*	-20%	i
